Data as given in ChEMBL document CHEMBL3988442, “University of Dundee, Small-Polar-MMV Screening Library” (2021).
The whole screen tested about 48,000 compounds, of which about 13,000 (27%) showed an effect of 50% or more. This is one part of the list.

Each compound was assayed on Wolbachia pipientis (assay: Anti-Wolbachia Cell-Based Screen). Settings: 5 µM.
Type: functional
Parameters: scale not given: in the data most compounds retested in dose-response had high values

Row | SMILES | Percent Effect
1 | CCN1Cc2ccccc2CC2(CCN(CC3CCC3)CC2)C1=O | 112.5%
2 | NCc1cn(-c2ccccc2C(=O)NCc2ccccc2Cl)cn1 | 137.2%
3 | Cc1noc([C@H]2C[C@@H]3CCN(C(=O)c4cccn4C)C[C@H]3O2)n1 | 59.05%
4 | CC(C)(C)c1nccc(N2CCC(OCCN3CCCCC3)C2)n1 (centres undefined) | 4.599%
5 | CCC(CO)N(Cc1ccccn1)Cc1c[nH]nc1-c1ccc(F)cc1 (centres undefined) | -3.197%
6 | Cc1cc(C2CCCN(Cc3ncc(C(C)C)o3)C2)n[nH]1 (centres undefined) | 8.603%
7 | CC(C)NC(=O)COc1cccc(-c2nc(C(C)C)no2)c1 | 105.1%
8 | Cc1ccc(C)c(-n2ncc(NC(=O)NC3(C)CCOC3)c2C)c1 (centres undefined) | 6.274%
9 | Cc1ccc(C2CCCCCN2Cc2cn(C)nc2C)s1 (centres undefined) | 10.12%
10 | CN(C)c1ncc2c(O)nc(C3CCCNC3)cc2n1 (centres undefined) | 88.81%
11 | CNc1cc(C)nc(-c2cc(NCCO)nc3[nH]ccc23)n1 | 88.51%
12 | CCN1Cc2cc(F)ccc2N(C(C)=O)CCC1=O | 105.8%
13 | Cc1nc(CN(C)C2CCN(Cc3ccc(Cl)s3)C2)no1 (centres undefined) | 99.87%
14 | Cc1noc(C)c1CN1C[C@@H](C(=O)O)[C@H](C(C)C)C1 | -19.42%
15 | O=C(O)C(F)(F)F.O=C(c1cnccn1)N1CC2(CCN(Cc3ccsc3)C2)C1 | 96.61%
16 | CC(=O)N1CCC2(CC1)CN(C(=O)c1ccc3c(c1)OCCO3)C2 | -18.73%
17 | CCS(=O)(=O)N1CCCC(c2nccn2Cc2cccnc2)C1 (centres undefined) | -2.411%
18 | COc1cccc2c1OCC(C(=O)N1CCN(CCS(C)(=O)=O)CC1)C2 (centres undefined) | -9.844%
19 | CC1Cc2ccccc2N1C(=O)Cn1nc(-c2cccs2)ccc1=O (centres undefined) | 148.6%
20 | CN1CCN(c2ccc(NCc3ccsc3)cn2)CC1 | -12.65%
21 | CCNC(=O)N1CCC(NC(=O)NCCc2cc3ccccc3o2)C1 (centres undefined) | -2.435%
22 | Cc1ccc(Oc2c(F)cccc2OC[C@@H](N)CC(C)C)cc1 | 105.2%
23 | CN(Cc1ccco1)Cc1ccccc1CNC(=O)c1csnn1 | -8.686%

Row | SMILES | Percent Effect
24 | Cc1ccccc1C1(C(=O)NCCN2CCCC2)CCOCC1 | 3.645%
25 | CC(=O)NCc1noc2c1CN(CCN1CCCC1)CC2.O=C(O)C(F)(F)F.O=C(O)C(F)(F)F | -16.49%
26 | O=C(CC1=CCCCC1)NCCc1csc(N2CCCC2)n1 | -4.83%
27 | O=C(CO)N1CCCC(N2CCN(c3ccccc3F)CC2)C1 (centres undefined) | 13.62%
28 | CC(=O)c1cccc(S(=O)(=O)N2CCC(c3noc(C)n3)CC2)c1 | -3.648%
29 | CN(Cc1cccnc1)CC1CN(C(=O)C2CC2)Cc2nccn2C1.O=C(O)C(F)(F)F.O=C(O)C(F)(F)F (centres undefined) | -3.173%
30 | CCOc1ccc(NC(=O)c2cc(C)c(C)o2)cc1CO | -26.64%
31 | COc1ccc(CNC(=O)C2(C#N)CCCC2)cc1 | -22.34%
32 | O=C(NCc1ccc(-n2cncn2)nc1)c1cc[nH]n1 | 86.29%
33 | CCn1nc(C)c(CNC(=O)C2COc3ccccc3C2)c1C (centres undefined) | -10.56%
34 | COCc1ncc(CN2C[C@@H](C(=O)O)[C@H](C(C)C)C2)cn1 | 0.5192%
35 | Nc1ccc(CC2CCCN(Cc3c[nH]cn3)C2)nn1 (centres undefined) | 105.7%
36 | CC(=O)Nc1nc(C2CCN(CC(N)=O)CC2)cs1 | -6.255%
37 | O=C1CCc2cc(S(=O)(=O)NCc3cc4n(n3)CCCNC4)ccc2N1 | -2.764%
38 | COCCC(=O)N1CC2(CCN(Cc3ccncc3)CC2)C1 | 12.72%
39 | CC1CN(C2CCN(Cc3nccn3CC(F)(F)F)CC2)CCO1 (centres undefined) | -6.653%
40 | CCN1CCN(c2ccc(C(=O)NC(C)CCOC)cc2)CC1 (centres undefined) | -9.084%
41 | CNc1nc(C(=O)N2CCC3(CCCN(C)C3=O)C2)cs1 (centres undefined) | -18.85%
42 | CCCOCCN1CCc2[nH]c(-c3ccc(OC)cc3)nc2C1 | 0.5641%
43 | Cc1ncc(CN(C)C(=O)c2ccc(N3CCOCC3)c(F)c2)s1 | 3.379%
44 | Cc1cnccc1-c1cnn(CCNC(=O)c2cccnc2)c1C1CC1.Cl | 156.9%
45 | Cc1cc(C(=O)N2CCCCC2C)ccc1NC(=O)N1CCOCC1 (centres undefined) | 99.93%
46 | CCOc1cccnc1C(=O)N1CCCN(c2nc(C)cs2)CC1 | 4.223%

Row | SMILES | Percent Effect
47 | Cc1cnc(N2C[C@H]3C[C@H](C(=O)N(C)C)[C@@H](C2)O3)nc1 | -7.121%
48 | Cc1cc(=O)[nH]c(SC(C)C(=O)N2CCC(c3ncc[nH]3)CC2)n1 (centres undefined) | -1.396%
49 | Cc1cnn(CC2CCCCN2C(=O)c2ccnc(N(C)C)c2)c1 (centres undefined) | -6.114%
50 | Cn1ccnc(Nc2ccc3c(c2)CCN3C(=O)c2ccoc2)c1=O | 61.04%
51 | Cc1ccsc1CNC(=O)CC1CN(C(=O)OC(C)(C)C)C1 | -25.18%
52 | CSc1c[nH]nc1NS(=O)(=O)c1ccc(C)c(C)c1 | 4.625%
53 | COc1ccc(CN2CCn3cc(CN4CCCCC4)nc3C2)cc1.O=C(O)C(F)(F)F.O=C(O)C(F)(F)F | 13.43%
54 | CN(Cc1nnc(-c2ccco2)o1)C1CCCN(c2cccnn2)C1 (centres undefined) | 5.287%
55 | CNS(=O)(=O)c1ccsc1C(=O)OC | 1.281%
56 | Cc1cc(C)n(-c2ccc(C(=O)N3CCCC3c3cnn(C)c3)cc2)n1 (centres undefined) | -0.5529%
57 | CCCc1cc(CNC2CCN(c3nc4ccccc4s3)CC2)on1 | 114.2%
58 | Cc1cc2ccncc2n1CC1(O)CCN(C(=O)c2ccccn2)CC1 | 79.68%
59 | CCC(=O)N1CCC2(C=C(C(=O)N3CCCC3)c3ccccc32)CC1 | 109%
60 | CC(C)S(=O)(=O)NC(=O)c1cc(-c2cccc(Cl)c2)no1 | -50.72%
61 | CCN(CC)C(=O)C(c1ccccc1)N1CCn2c(C)nnc2C1 (centres undefined) | -5.766%
62 | CCS(=O)(=O)N1CCC(c2nnc(Cn3cccn3)n2C2CC2)CC1 | -1.644%
63 | CCS(=O)(=O)c1ccc2oc([C@H]3CCN(Cc4ccncc4)C3)nc2c1 | -3.63%
64 | Cc1cnc(C)c(-c2cc(O)c3c(c2)CN(Cc2nccs2)CCO3)n1 | 17.73%
65 | N#Cc1cn(CCN2CCc3ccccc3C2)c(=O)[nH]c1=O | -7.012%
66 | CC(C)c1n[nH]c(C2CN(C(=O)CCCn3cccn3)CCO2)n1 (centres undefined) | -13%
67 | Cc1nc(C)n(CC2CCCN2Cc2nc3ccccc3n2C)n1 (centres undefined) | 1.241%
68 | O=C(c1ccc[nH]1)N1C[C@H](OCc2cccnc2)[C@H]2COC[C@H]21 | -9.205%
69 | O=C1CO[C@H]2CN(S(=O)(=O)c3ccccc3)C[C@H]2N1CC1CCCCC1 | -1.242%

Row | SMILES | Percent Effect
70 | O=C(c1cccnc1)N1CCOCC2(CCN(c3ncccn3)C2)C1 (centres undefined) | 104.1%
71 | CS(=O)(=O)c1ccc2c(c1)N(C(=O)Cc1cccc(F)c1)CCC2 | 1.079%
72 | O=C(Cc1cccs1)NC1CCN(c2cccc(F)c2)CC1 | -15.75%
73 | CCc1ccc(CN2C[C@H](OCC(=O)N(C)C)[C@H]3COC[C@H]32)o1.O=C(O)C(F)(F)F | 117.7%
74 | NC(=O)C1CCN(CC(=O)N(Cc2ccccc2)Cc2nccs2)CC1 | 113.3%
75 | CCc1cnc(N2CCN(Cc3ccno3)CC2)s1 | 1.528%
76 | c1cncc(-c2nnc(C3(c4ccc5c(c4)OCO5)CCOCC3)o2)c1 | 0.6275%
77 | CN1CCN(c2cc(CNCc3cccc4c3OCO4)ccn2)CC1 | 11.73%
78 | COCCN1CCCC(CN(C)c2nc3c(s2)c(C)nn3C)C1 (centres undefined) | -14.47%
79 | CN(Cc1cncnc1)[C@@H]1CN(C(=O)C2CC2)[C@@H]2CCCO[C@H]12.O=C(O)C(F)(F)F | 103.9%
80 | CC(C)(C)c1ncc2c(n1)CN(C(=O)c1ccc(C#N)nc1)C2 | -2.492%
81 | CCCN1CCC(CNC(=O)C2(c3cc(C)cc(C)c3)CCC2)C1 (centres undefined) | 132%
82 | Cc1noc(C)c1C(=O)N1CCC2(CCc3ccccc3C(=O)N2)C1 (centres undefined) | 127.4%
83 | CC(C)c1csc(C2CCCN(C(=O)c3ccc[nH]3)C2)n1 (centres undefined) | 7.741%
84 | O=C(NCc1nc[nH]n1)c1cc(COc2cccc(C(F)(F)F)c2)[nH]n1 | 0.1207%
85 | Cc1n[nH]c(C)c1CCN(C)C(=O)C(c1cccnc1)N1CCOCC1 (centres undefined) | 1.239%
86 | Cn1cc(C(=O)N2CCCC(n3cccn3)C2)c2ccccc21 (centres undefined) | -10.45%
87 | CC(C)c1nc2n(n1)CC(Nc1ncnc3ccccc13)CC2 (centres undefined) | -42.74%
88 | CCOc1cccc(C2CC(=O)NCc3nc(N)sc32)c1 (centres undefined) | 2.31%
89 | Cc1cn2c(CN(C)C(=O)c3cnc(N)c(Cl)c3)c(C)nc2s1 | 7.837%
